The values below come from PubChem BioAssay (NCATS).

Records with an inconclusive call do not appear. Calls of active or inactive are those of the source. Unless noted, the call rests on the fitted dose curve; in most records, active means well fitted curve in either direction with a large enough effect (not every such curve was filed as active); inconclusive means small, poorly fitted or top-dose-only effect, or another doubt; inactive means flat fitted curve, though single readings scatter.

The nature of experiment [1]: AP1 Signaling Pathway (AID 357). Further: on the % scale 0 is the no-effect control and ±100 the full control effect. The procedure, abridged: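 ME-180 cells with beta-lactamase reporter under AP-1 response element, stimulated with EC50 EGF; compounds tested in titration series, 5 h at 37 °C. CCF4 substrate added 2.5 h at room temperature; 460/530 nm emission ratio gave %activity and AC50.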
For experiment [2], the target named is Cytochrome P450 1A2 (Homo sapiens) (UniProt P05177). In words: p450-cyp1a2 (AID 410; calls by dose curve;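 further: -100% = full effect of reference inhibitor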). A digest of the protocol: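 Read-out is luminescence from luciferin produced by CYP1A2 demethylation of Luciferin-ME (100uM, at Km). Detection reagent stopped the 60 min NADPH-dependent reaction; signals were normalized to 57 uM furafylline.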
Chain of Cytochrome P450 1A2 (Homo sapiens) (P05177 whole entry, looked up): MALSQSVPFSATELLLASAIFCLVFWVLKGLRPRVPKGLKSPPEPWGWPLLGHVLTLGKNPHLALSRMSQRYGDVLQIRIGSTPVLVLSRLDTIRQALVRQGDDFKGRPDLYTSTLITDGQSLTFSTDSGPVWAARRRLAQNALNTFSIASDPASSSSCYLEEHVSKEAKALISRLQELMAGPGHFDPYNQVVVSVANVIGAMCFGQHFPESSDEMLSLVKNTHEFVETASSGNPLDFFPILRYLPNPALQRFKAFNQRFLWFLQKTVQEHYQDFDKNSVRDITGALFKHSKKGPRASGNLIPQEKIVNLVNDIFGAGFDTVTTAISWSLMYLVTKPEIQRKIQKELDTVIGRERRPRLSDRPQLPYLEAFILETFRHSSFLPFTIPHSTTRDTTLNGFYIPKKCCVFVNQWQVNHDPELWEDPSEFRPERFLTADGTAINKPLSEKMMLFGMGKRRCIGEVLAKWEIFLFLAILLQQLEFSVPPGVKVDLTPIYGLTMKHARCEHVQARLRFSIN
Experiment [3] in a line: NFAT Signaling Pathway (AID 444).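 Further: carbachol stimulus at about its EC50 of 1 µM final; on the % scale 0 is the no-effect control and ±100 the full control effect.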 The conditions noted are these: Jurkat NFAT-bla M1, carbachol, beta-lactamase ratio, 5 h; at 17.2 µM (top of the series). The procedure, abridged:
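Jurkat cells with NFAT-driven β-lactamase reporter and co-expressed M1 receptor, stimulated with carbachol (final 1 uM, ~EC50), compound titration, 5 h at 37 °C. CCF4 loaded 1 h at RT; 460/530 nm ratio gave %activity and AC50.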

The nature of experiment [4]: Stat Signaling Pathway (AID 446).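 Further: ME-180 cervical cancer cells given 40 pM IL-6 alongside compound; SIE-controlled beta-lactamase reporter measured as 460/530 nm FRET emission ratio; on the % scale 0 is the no-effect control and ±100 the full control effect.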 The procedure, abridged: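 Overnight-plated ME-180 cells bearing a STAT Inducible Element beta-lactamase reporter; 5 h co-exposure to compound and 40 pM IL-6; values normalized to 300 pM IL-6 and 125 nM JAK inhibitor controls.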
For experiment [5], the target named is Glucocorticoid receptor (Homo sapiens) (UniProt P04150). In words: GR-GFP Redistribution (AID 450;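 active means compounds whose dose series gives a full or clear partial fitted curve of increased nuclear translocation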; further: potency means the concentration at half of the fitted maximal effect). The conditions noted are these: U2OS GR-GFP nuclear translocation, laser cytometry, 2 h.
Chain of Glucocorticoid receptor (Homo sapiens) (P04150 whole entry, looked up): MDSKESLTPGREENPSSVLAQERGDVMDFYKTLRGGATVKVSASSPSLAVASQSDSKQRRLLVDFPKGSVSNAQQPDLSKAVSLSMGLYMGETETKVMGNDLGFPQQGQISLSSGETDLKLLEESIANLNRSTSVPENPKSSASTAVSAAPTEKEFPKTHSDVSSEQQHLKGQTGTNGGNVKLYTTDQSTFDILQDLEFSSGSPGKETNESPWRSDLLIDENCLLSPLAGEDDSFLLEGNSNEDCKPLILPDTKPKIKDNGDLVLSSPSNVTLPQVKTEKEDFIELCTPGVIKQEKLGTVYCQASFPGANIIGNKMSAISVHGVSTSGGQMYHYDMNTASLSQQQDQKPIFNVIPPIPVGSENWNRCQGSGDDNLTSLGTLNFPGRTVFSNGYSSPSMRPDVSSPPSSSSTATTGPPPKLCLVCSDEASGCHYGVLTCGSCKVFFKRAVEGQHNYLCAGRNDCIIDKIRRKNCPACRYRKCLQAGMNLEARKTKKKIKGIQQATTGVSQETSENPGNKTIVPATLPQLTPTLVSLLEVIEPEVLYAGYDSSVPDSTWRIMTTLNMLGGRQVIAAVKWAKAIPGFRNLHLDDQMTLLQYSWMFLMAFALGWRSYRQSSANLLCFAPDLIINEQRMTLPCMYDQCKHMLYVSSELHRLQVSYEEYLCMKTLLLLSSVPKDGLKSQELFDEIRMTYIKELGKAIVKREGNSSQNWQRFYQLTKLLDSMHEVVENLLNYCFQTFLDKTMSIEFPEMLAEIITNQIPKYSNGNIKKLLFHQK
Experiment [6] shares this target. In words: GR-EFC Redistribution (AID 451; calls by dose curve; further: potency means the concentration at half of the fitted maximal effect). The conditions noted are these: CHO-K1 GR-EFC translocation, beta-gal luminescence, 2 h. The procedure, abridged:
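CHO-K1 cells expressing nuclear EA and GR-ED fragments of b-gal; compounds titrated up to 46 uM final, 2 h at 37 C. GR nuclear translocation read as complemented b-gal luminescence after 1 h RT detection.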

Experiment [7] addresses Mitogen-activated protein kinase 10 (Mus musculus) (UniProt Q61831). In words: JNK3 AlphaScreen Assay (AID 530).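 Further: kinase came from lysate of stimulated human HepG2 cells; signal reports phosphorylation of biotinylated GST-cJun 1-79 at Ser73 with 10 µM ATP; on the % scale 0 is the no-effect control and ±100 the full control effect.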 The procedure, abridged:
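HepG2 lysate (IL-1b/TNFa pre-activated) + biotin-GST-cJun 1-79 + anti-pSer73 cJun; cpd titration, 15 min RT; ATP 10 uM start; Tris pH 7.6, MgCl2, DTT, vanadate; beads in EDTA buffer; AlphaScreen.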
(Alpha assays give light when donor and acceptor beads are brought close together.)

The target in experiment [8] is 3',5'-cyclic-AMP phosphodiesterase 4B (Homo sapiens) (UniProt Q07343). Kind of experiment: qHTS Assay for Inhibitors of PDE-IV (AID 607; active means well fitted activation curve with a large enough effect in the main read-out, with a control signal flat, not every such curve was filed as active; further: % of control where 0% means no effect). The procedure, abridged:
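Live HEK293 cells with a modified cyclic nucleotide-gated (CNG) channel report intracellular cAMP via membrane-potential dye fluorescence (ex 535/em 590 nm). Endogenous PDE-IV was targeted. Compounds were tested at up to 22.9 uM final; RO 20-1724 100 uM served as control.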
(In general: In qHTS, concentration-response curves come from the screen itself.)

Experiment [9] in a line: qHTS Assay for Lipid Storage Modulators (AID 1519; calls by dose curve). Conditions: Drosophila S3 cells, BODIPY lipid droplet/cell ratio, laser cytometry, cells loaded with oleic acid; for activity change, negative = inhibition: at 25.7 µM (top of the series). The procedure, abridged:
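Cells seeded at 5,000 per well were treated with compounds over a concentration series and loaded with oleic acid (400 uM, as added). Lipid droplet fluorescence (488 nm excitation, 500-530 nm channel) was read by laser-scanning cytometry and normalized to 20 uM Triacsin C.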

Experiment [10] addresses Ubiquitin carboxyl-terminal hydrolase 1 (Homo sapiens) (UniProt O94782). Kind of experiment: Inhibitors of USP1/UAF1: Pilot qHTS (AID 504865; active means well fitted curve in the direction sought with a large enough effect; an effect the other way counts as inactive or inconclusive;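 further: rhodamine fluorescence freed from ubiquitin-rhodamine substrate followed over time; top concentration of the series differs between compounds; on the % scale 0 is the no-effect control and ±100 the full control effect; nearly all actives have a fitted effect of over 35% in size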). A digest of the protocol:
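1nM USP1/UAF1 + cpd, 15 min RT; start w/ Ub-Rho 150nM final; kinetic FL 480/540 nm, 6 reads q60 s. Buffer 50mM HEPES pH 7.8, 0.5mM EDTA, 1mM TCEP, 0.01% Tween-20, 0.1 mg/ml BSA.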

Experiment [11] addresses Cytochrome P450 3A4 (Homo sapiens) (UniProt P08684). Kind of experiment: qHTS Assay for Activators of Cytochrome P450 3A4 (AID 885; active means well fitted curve in the direction sought with a large enough effect; an effect the other way counts as inactive or inconclusive; further: nearly all actives have a fitted effect of over 65% in size). A digest of the protocol:
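Using 20nM recombinant human CYP3A4 in potassium phosphate (200mM), substrate Luciferin-PPXE at 25uM, luminescent luciferin detection followed a 60-min RT NADPH reaction; data scaled to 57 uM ketoconazole.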

In experiment [12] the target is ATP-dependent 6-phosphofructokinase (Trypanosoma brucei brucei) (UniProt O15648). Kind of experiment: qHTS Assay to Find Inhibitors of T. brucei phosphofructokinase: hit validation (AID 492961; active means well fitted curve in the direction sought with a large enough effect; an effect the other way counts as inactive or inconclusive). A digest of the protocol:
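Inhibition of parasite PFK is measured as reduced ADP formation, quantified via luciferase after ATP depletion. Assay used 0.1 mM ATP, 0.5 mM F6P, 1.25 nM enzyme, 45 min incubation.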

Experiment [13] deals with Luciferin 4-monooxygenase (Photinus pyralis) (UniProt P08659). Kind of experiment: Biochemical firefly luciferase enzyme assay for NPC (AID 624030; active means well fitted curve in the direction sought with a large enough effect; an effect the other way counts as inactive or inconclusive;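 further: purified P. pyralis luciferase at 10 nM with luciferin and ATP substrate; 0% = DMSO and -100% = full luciferase inhibition by PTC124 control; nearly all actives have a fitted effect of over 70% in size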). A digest of the protocol: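 Purified P. pyralis luciferase at 10 nM in 50 mM Tris Acetate (final), luminescence read within 5 minutes of enzyme addition to compounds. Activity normalised to PTC124 versus DMSO; concentration-response curves classed by r2, magnitude and activity.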
Chain of Luciferin 4-monooxygenase (Photinus pyralis) (P08659 whole entry, looked up): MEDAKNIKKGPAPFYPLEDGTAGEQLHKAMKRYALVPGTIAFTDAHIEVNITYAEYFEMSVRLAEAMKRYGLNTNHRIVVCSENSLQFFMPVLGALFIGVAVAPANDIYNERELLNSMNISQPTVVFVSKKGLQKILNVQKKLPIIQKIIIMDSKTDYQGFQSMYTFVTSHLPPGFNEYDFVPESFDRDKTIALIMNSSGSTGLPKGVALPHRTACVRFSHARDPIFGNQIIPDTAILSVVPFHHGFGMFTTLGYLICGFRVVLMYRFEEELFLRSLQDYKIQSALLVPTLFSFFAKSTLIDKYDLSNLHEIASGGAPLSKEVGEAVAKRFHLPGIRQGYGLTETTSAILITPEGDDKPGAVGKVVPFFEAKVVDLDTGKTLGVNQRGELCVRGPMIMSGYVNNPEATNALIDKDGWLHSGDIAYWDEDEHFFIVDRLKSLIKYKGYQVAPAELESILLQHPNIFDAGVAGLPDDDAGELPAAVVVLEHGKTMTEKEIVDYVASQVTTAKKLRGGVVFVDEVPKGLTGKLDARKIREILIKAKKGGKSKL

Experiment [14] in a line: S16 Schwann cell PMP22 intronic element firefly luciferase assay (AID 624032; active means well fitted curve in the direction sought with a large enough effect; an effect the other way counts as inactive or inconclusive;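 further: plate controls were DMSO for no effect and PTC124 positive control mean for full effect; nearly all actives have a fitted effect of over 30% in size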). A digest of the protocol:
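Rat S16 Schwann cells stably carrying firefly luciferase driven by a PMP22 intronic element, in 10% FBS, treated 24 h at 37 C. ONE-Glo luminescence normalized to PTC124 control and DMSO (0%); curves classed by r2, magnitude and activity.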

Experiment [15] can be described thus: qHTS profiling for inhibitors of Plasmodium falciparum proliferation (AID 504749; active means well fitted curve in the direction sought with a large enough effect; an effect the other way counts as inactive or inconclusive;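 further: 0% = DMSO vehicle and full inhibition = artemisinin control; nearly all actives have a fitted effect of over 60% in size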). The conditions noted are these: P. falciparum in erythrocytes, SYBR Green DNA, 72 h, at 12.8 µM (top of the series). The procedure, abridged: (§1)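 SYBR Green fluorescence (ex 485 nm, em 535 nm) reports parasite DNA after 72 h compound exposure of infected red cells at 0.3% parasitemia, 2.5% hematocrit; signal normalized to 0.29 uM artemisinin and vehicle wells.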

The subject of the next experiment is C2A. The description is as above. Conditions: P. falciparum in erythrocytes, SYBR Green DNA, 72 h; series mostly up to 28.7 µM. The procedure, abridged:
as §1

For a further experiment, the system named is CP192. The description is as above. The conditions noted are these: P. falciparum in erythrocytes, SYBR Green DNA, 72 h; series mostly up to 28.7 µM. The procedure, abridged: as §1
The test system of another experiment is CP262. The experiment is described as above. Conditions: P. falciparum in erythrocytes, SYBR Green DNA, 72 h; series mostly up to 28.7 µM. A digest of the protocol: as §1
The test system of another experiment is CP286. The description is as above. Conditions: P. falciparum in erythrocytes, SYBR Green DNA, 72 h; series mostly up to 28.7 µM. The procedure, abridged: as §1
The test system of another experiment is FAB9. Described as above. The conditions noted are these: P. falciparum in erythrocytes, SYBR Green DNA, 72 h; series mostly up to 28.7 µM. The procedure, abridged: as §1
Setting [16] is: measured here: cell count channel max response.
Setting [17] is: measured here: lipid channel max response.

Chain of 3',5'-cyclic-AMP phosphodiesterase 4B (Homo sapiens) (Q07343 whole entry, looked up): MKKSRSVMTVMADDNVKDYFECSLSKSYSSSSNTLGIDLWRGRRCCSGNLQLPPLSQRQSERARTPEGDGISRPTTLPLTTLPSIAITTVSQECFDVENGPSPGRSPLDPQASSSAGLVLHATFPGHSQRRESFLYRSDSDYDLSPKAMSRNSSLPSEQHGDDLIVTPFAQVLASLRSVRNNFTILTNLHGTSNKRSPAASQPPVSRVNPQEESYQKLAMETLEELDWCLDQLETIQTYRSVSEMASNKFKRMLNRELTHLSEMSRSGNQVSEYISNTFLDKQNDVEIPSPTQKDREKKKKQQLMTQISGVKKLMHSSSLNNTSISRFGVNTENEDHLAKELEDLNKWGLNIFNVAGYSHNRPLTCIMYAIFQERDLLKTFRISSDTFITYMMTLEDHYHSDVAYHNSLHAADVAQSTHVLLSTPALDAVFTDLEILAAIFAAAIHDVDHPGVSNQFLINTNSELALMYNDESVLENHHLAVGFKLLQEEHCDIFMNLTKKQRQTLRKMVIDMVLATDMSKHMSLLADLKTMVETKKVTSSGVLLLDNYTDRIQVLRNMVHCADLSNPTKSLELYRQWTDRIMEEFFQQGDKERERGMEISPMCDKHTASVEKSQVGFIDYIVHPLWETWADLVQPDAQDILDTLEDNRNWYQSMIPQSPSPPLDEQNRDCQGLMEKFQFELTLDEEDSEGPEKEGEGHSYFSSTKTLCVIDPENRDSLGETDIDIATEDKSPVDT
Chain of Ubiquitin carboxyl-terminal hydrolase 1 (Homo sapiens) (O94782 whole entry, looked up): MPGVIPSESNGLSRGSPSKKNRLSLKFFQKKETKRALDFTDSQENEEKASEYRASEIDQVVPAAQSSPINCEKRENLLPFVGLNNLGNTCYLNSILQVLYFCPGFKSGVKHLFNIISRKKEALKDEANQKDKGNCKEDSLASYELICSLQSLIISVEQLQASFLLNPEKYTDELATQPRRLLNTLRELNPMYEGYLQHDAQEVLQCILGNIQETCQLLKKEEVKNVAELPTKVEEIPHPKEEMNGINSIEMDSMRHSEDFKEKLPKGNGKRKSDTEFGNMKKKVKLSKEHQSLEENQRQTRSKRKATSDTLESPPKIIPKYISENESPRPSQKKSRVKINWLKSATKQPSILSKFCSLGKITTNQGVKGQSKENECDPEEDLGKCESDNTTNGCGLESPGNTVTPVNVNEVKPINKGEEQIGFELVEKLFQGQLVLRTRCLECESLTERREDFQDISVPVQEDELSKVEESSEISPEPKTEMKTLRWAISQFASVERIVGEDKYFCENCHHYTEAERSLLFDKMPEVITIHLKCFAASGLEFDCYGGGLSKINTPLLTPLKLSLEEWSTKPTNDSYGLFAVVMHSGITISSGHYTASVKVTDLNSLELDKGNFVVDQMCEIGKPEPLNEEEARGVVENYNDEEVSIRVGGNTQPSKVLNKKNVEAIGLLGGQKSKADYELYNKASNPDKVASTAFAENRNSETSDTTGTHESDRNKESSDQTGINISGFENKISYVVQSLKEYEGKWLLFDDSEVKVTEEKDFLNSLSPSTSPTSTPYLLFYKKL
Chain of ATP-dependent 6-phosphofructokinase (Trypanosoma brucei brucei) (O15648 whole entry, looked up): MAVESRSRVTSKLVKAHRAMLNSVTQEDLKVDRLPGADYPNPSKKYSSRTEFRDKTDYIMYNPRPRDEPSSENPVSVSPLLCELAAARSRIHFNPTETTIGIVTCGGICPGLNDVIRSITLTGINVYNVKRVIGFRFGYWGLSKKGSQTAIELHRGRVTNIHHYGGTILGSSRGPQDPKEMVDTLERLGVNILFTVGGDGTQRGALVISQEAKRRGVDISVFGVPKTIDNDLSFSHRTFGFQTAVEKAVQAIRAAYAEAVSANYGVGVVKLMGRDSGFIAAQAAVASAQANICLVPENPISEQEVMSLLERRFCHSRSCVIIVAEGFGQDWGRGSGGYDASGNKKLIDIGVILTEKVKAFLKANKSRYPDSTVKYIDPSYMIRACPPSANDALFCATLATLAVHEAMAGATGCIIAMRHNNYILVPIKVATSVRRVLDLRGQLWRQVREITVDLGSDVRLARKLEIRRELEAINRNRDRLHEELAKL
Chain of Cytochrome P450 3A4 (Homo sapiens) (P08684 whole entry, looked up): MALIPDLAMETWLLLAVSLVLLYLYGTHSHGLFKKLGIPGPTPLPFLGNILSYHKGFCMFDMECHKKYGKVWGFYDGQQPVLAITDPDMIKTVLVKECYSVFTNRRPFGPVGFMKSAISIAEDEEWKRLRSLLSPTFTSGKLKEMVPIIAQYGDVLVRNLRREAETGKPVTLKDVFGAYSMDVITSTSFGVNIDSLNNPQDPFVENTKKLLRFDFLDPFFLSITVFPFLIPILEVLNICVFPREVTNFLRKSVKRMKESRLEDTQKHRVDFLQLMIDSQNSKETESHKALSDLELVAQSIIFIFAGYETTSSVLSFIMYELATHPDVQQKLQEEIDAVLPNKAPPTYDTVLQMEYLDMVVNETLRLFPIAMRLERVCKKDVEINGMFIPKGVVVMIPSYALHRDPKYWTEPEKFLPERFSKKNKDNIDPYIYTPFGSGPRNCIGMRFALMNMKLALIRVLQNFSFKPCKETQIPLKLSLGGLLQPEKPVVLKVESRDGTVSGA

In the case of `C[C@H]1C(=O)O[C@@H]2CCN3CC=C(COC(=O)[C@@](C)(O)[C@@]1(C)O)[C@H]23`, the outcome in experiment [1], in experiment [4] and in experiment [7] was inactive. The Potency entry in experiment [2], in experiment [8] and in experiment [10] was “inactive” in each case. In addition, the activity change, negative = inhibition in experiment [3] was 3.38% (inactive); in experiment [9] it was -2.11% (inactive). Besides, the Potency in [5] and in [6] was > 20.6 µM (inactive) throughout. In addition, the figures for the max response in experiment [9] (setting [16]) and in experiment [9] (setting [17]) were 4.14% and 3.19%, respectively.

Consider `CCN1C[C@]2(C)CC[C@H](OC)[C@@]34[C@@H]2[C@H](OC(C)=O)[C@]2(OCO[C@@]25C[C@@H](OC)[C@@H]2C[C@@]3(O)[C@H]5[C@@H]2OC)[C@H]14`, for which the result in [1], in [4] and in experiment [7] was inactive. In addition, the Potency entry in experiment [2], in experiment [8], in experiment [11] and in [10] was “inactive” in each case. Moreover, the activity change, negative = inhibition is -4.41% (inactive) in [3] and -1.59% (inactive) in experiment [9]. The Potency in experiment [5] and in experiment [6] was > 20.6 µM (inactive) throughout. In addition, the max response in experiment [9] (setting [16]) was -0.005%; in [9] (setting [17]) it was 0.99%.

As to `CC[C@H](C)C(=O)O[C@@H]1[C@H](O)[C@@H]2[C@H](CN3C[C@@H](C)CC[C@@H]3[C@@]2(C)O)[C@@H]2C[C@@]34O[C@@]5(O)[C@@H](OC(=O)[C@](C)(O)CC)CC[C@@]3(C)[C@H]5[C@H](OC(C)=O)[C@@H](OC(C)=O)[C@H]4[C@]12O`, the compound was called inactive in experiment [1], in experiment [4] and in experiment [7]. The Potency entry in experiment [2] and in experiment [8] was “inactive” in each case. In addition, the activity change, negative = inhibition in [3] is -8.39% (inactive); in experiment [9], -1.19% (inactive). Further, the Potency in experiment [5] and in [6] was > 20.6 µM (inactive) each time. Moreover, the max response in [9] (setting [16]) is -2.6%; in experiment [9] (setting [17]), -3.1%.

Turning to `NCC[C@H](O)C(=O)N[C@H]1C[C@@H](N)[C@@H](O[C@H]2O[C@@H](CN)[C@@H](O)[C@@H](O)[C@@H]2N)[C@@H](O[C@H]2O[C@@H](CO)[C@@H](O)[C@@H]2O)[C@@H]1O`, the compound was classed as inactive in experiment [1], in experiment [4] and in experiment [7]. Besides, the Potency entry (in experiment [2]; in experiment [12]; in [10]; in [13]; in [14]; in the experiment with C2A) was “inactive” in each case. For the same compound, the Potency result in the experiment on CP192, in the experiment with CP262, with CP286 and in the experiment on FAB9 was “inactive” each time. Also, the results for the activity change, negative = inhibition in experiment [3] and in [9] were -14.8% (inactive) and -3.44% (inactive), respectively. Moreover, the max response in [9] (setting [16]) was -10.6%; in experiment [9] (setting [17]), -13.9%. Besides, the figures for the activity, negative = inhibition in [15] (parasite line A) and in [15] (parasite line B) were 12.6% (inactive) and 8.36% (inactive), respectively.

`C(#CCN1CCCC1)CN1CCCC1`: the call in experiment [1], in experiment [4] and in experiment [7] was inactive. The Potency entry in [2], in experiment [8] and in experiment [10] was “inactive” in each case. Further, the Potency in [5] and in experiment [6] was > 20.6 µM (inactive) each time. Moreover, the activity change, negative = inhibition in experiment [9] is 0.99% (inactive). Moreover, the max response was determined as 10.9% in experiment [9] (setting [16]) and 10.3% in experiment [9] (setting [17]).

With `CN1[C@H]2CC(=O)C[C@@H]1[C@@H](O)C2`, the compound was called inactive in experiment [1], in [4] and in experiment [7]. In addition, the Potency result in experiment [2], in experiment [8] and in experiment [10] was “inactive” in each case. The activity change, negative = inhibition in [3] is -9.47% (inactive); in experiment [9], -5.66% (inactive). The Potency in experiment [5] and in experiment [6] was > 20.6 µM (inactive) in each case. For the same compound, the results for the max response in [9] (setting [16]) and in experiment [9] (setting [17]) were -20.9% and -23.7%, respectively.

`COc1cc(C(=O)OC2C[C@H]3CC[C@@H](C2)N3C)ccc1O` (some centres undefined): the compound was called inactive in [1], in experiment [4] and in [7]. The Potency result in [2], in experiment [8] and in experiment [10] was “inactive” each time. Besides, the Potency in [5] and in experiment [6] was > 20.6 µM (inactive) throughout. The activity change, negative = inhibition in [9] is 2.65% (inactive). The max response in experiment [9] (setting [16]) was -32.4%; in [9] (setting [17]), -27.3%.
